Consider 22 sequences from the supplement of paper PMC6555819.

The experiment has as its system RARb:RXRa (NR concentration 270 nM, RXRa partner concentration 90 nM). The experiment can be described thus: PBM binding z-score (relative to random genomic background probes); higher = stronger binding; sequences stand for … in GC…GCGATTGACAGCGTAGAATGAAGG
The method in brief:
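Binding buffer was PBS pH 7.4 with 2% milk, 0.02% Triton X-100, 1 mM DTT, 0.2 mg/mL BSA and 0.4 mg/ml salmon testes DNA. In it, ligand-free nuclear receptor dimers were incubated 1 h on custom Agilent 4×180K protein-binding microarrays carrying double-stranded probes. Antibodies against each partner (one per run) detected binding, and z-scores were calculated against random background probes after regression normalization of scanned fluorescence.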
Sequence AGAACGAGGGCACGCTGAGTTCATAGCAGAGTAG came in with a PBM binding z-score of 3.2.
In the case of GATACAGGGTCAGCTAGAGGACAGAGTATGGAAA it was 4.34; in that of AGTCAAAGTTCATCTAGGTAACGTAGGATATGCT, 4.85.
For GGAACGAGGACAAGTTGATAGCAGAGTTTGATGG, the PBM binding z-score amounted to 1.32.
In the case of GCTGCTAGGTCTGGTTGGTCAGCTAACGGGTACG it was 0.00464.
In the case of AGAATGAGGTAATACGTAGATCAGGGAAGAAAGT it was 0.0493; in that of AGAACGAGGGCACGCTGAGTTGATGGCAGAGTAG, 2.38; in that of TCACGGAGGACACGAAAGGTCAGAGCTCGACATC, 4.28.
In the case of TCTTGTAGATAAGCAGGTTAAGAAAGCTGGCCAA it was 0.0488; in that of CCTAGTTGGTCAGGAGGTTACACACCGGATATGA, 1.47.
TCTGCTAGGTCAGTTGGTCAGCCAACGAGCTGCC registered a PBM binding z-score of 3.3.
Take CATCCAAGGTCAGAGAGGTCAGTGAATGCCGAGT: the PBM binding z-score stood at 5.38.
In the case of TCAAGCAGGCCAGAGGGTCACTCAAGAGGTACGG it was 2.51; in that of AATACAGGGTCACTAGGCGAGAGTAGGTACGAAT, 4.29.
In the case of CCTACTTGGTCAGGAGGTCACACACCGGATATGA it was 3.75.
In the case of GGAACGAGGGCAAAGATGATAGCATCTGTCGACG it was 1.98.
As for CCTACAGGGCCACGAAAGGTCATTGATTCAGTGA, the PBM binding z-score was 4.32.
In the case of TTACCAAGGTGTAGGTCGTTGATCCCTCTGTAGA it was 0.379; in that of CGAACTACGTCAGAACAGGACAGTGAAGGATGAT, -0.283; in that of CCTACTGGGCCACGGAAGGTCATTGATTCAGTGA, 3.
In the case of CCTAGTTGGTCAAGAGGTCACACACCGGATATGA it was 4.83; in that of TCTTGTAGATTAACAGGAGGTTAAGAAAGATCGA, 0.685.
